Screening results deposited in PubChem BioAssay by National Center for Advancing Translational Sciences (NCATS).
In the library only some 1.3% were active in any assay of this set; here they are far more common.
PTAP TSG101 blk = blocks PTAP/TSG101 interaction to inhibit HIV-1 budding; Q99816; Fluorescence polarization, FITC-PTAP peptide / Tsg101 binding; Potency, µM (doses to about 115 µM), inactives show at the highest dose activity change, negative = inhibition, most hits filed as inhibitors; 340,000 tested, under 10 active; AID 493005; active means well fitted inhibition curve with a large enough effect in the main read-out, with a control signal flat, not every such curve was filed as active; inconclusive means small, poorly fitted or top-dose-only effect, or effect the other way, or a change in a side signal; inactive means no such curve, though single readings can be large or run the other way; further: potency means the concentration at half of the fitted maximal effect; % of control where 0% means no effect
Target sequence (Q99816 whole entry, looked up): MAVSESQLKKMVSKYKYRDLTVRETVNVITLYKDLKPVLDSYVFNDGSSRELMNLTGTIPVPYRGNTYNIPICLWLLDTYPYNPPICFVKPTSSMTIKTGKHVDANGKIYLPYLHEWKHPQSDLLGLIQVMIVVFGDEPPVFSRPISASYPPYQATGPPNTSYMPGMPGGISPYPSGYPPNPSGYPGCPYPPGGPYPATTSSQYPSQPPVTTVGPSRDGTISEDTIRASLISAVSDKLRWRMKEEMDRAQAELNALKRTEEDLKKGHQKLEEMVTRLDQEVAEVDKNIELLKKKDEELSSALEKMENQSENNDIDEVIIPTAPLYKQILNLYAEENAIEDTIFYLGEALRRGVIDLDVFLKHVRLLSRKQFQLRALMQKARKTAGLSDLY
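Compounds were pin-transferred onto Tsg101 binding domain (10 uM final) in HEPES pH 7.5 buffer, then FITC-PTAP peptide was added at 50 nM final. After 20 min at RT, polarization reported peptide displacement across a qHTS concentration series.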
IL2 activator = activates IL-2 in a cell-based reporter assay; IL-2 activation reporter assay, cell-based qHTS; stimulated with anti-CD3/CD4/CD28 beads; in transgenic mouse T cells; activation, % (series mostly up to about 46 µM); 360,000 compounds, 0.065% hits; in the data active means activation above about 50%; inconclusive means mostly about 30% to 49%; further: 0% is about no effect
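Screening format: compound pinned onto unstimulated transgenic mouse T cells, 60 min incubation, then anti-CD3/anti-CD4/anti-CD28 bead stimulation for 18 hours at 37 degrees C, followed by EGFP and DsRed detection.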
BRCA1 expr act = increases BRCA1 expression; MCF7-BRCA1-FFLuc reporter, luminescence, 48 h; response scale: scaled: vehicle 0%, 10 µM genistein 100%; Potency, µM (top dose mostly 46.1 µM), for the others: at the top dose activation, most hits filed as activators; 380,000 compounds, 1.1% hits; further: potency means the concentration at half of the fitted maximal effect; nearly all actives have a fitted effect of over 80% in size
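Reporter cells (MCF7, BRCA1 promoter-firefly luciferase) received library compounds across a concentration series for 48 h. End-point luminescence was measured and concentration-effect curves derived after normalization.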
PKM2 activator = increases activity of human pyruvate kinase M2. P14618. purified PKM2, Kinase-Glo ATP luminescence, activation; response scale: 0% is enzyme alone, no compound. Potency, µM (highest dose often 57.5 µM), for the others: at the highest dose activation, actives largely listed as activators. 260,000 compounds, 0.34% hits; further: potency means the concentration at half of the fitted maximal effect; on the % scale 0 is the no-effect control and ±100 the full control effect; nearly all actives have a fitted effect of over 55% in size
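Kinase-Glo luminescence reports ATP generated from ADP (0.1 mM) and PEP (0.5 mM) by purified hPK-M2 after 1 h at room temperature, pH 7.2 imidazole buffer; intermediate enzyme activity allows detecting inhibitors and activators.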
TRPML1 ag = activates the human TRPML1 channel | Q9GZU1 | TRPML1-expressing cells, Ca2+ dye fluorescence, FDSS | activation, % (no concentration beside the values) | 410,000 compounds, 0.12% hits | AID 624414; in the data active means activation above about 50%; inconclusive means mostly about 30% to 49%; further: 0% is about no effect
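Cells: TRPML1-DL, 1X Tet inducer, ~16 h at 37 degrees C/5% CO2. Dye: ABD Ca8 no-wash + quencher, 45-90 min RT. Read: 10 s baseline, compound add, 110 s agonist phase; 54-4 EC80 (4uM final), 110 s antagonist phase.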
TRPML1 blocker = human mucolipin-1 channel inhibition; Q9GZU1; TRPML1-inducible cells, Ca2+ dye fluorescence, FDSS; stronger effect = lower value; inhibition of EC80 agonist-evoked calcium signal; activity change, negative = inhibition, % (no concentration beside the values); 390,000 compounds, 0.02% hits; AID 624415; in the data active means activity change below about -50%; inconclusive means between about -30% and that limit;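 further: stimulus is agonist 54-4 at its EC80 concentration; on the % scale 0 is the no-effect control and ±100 the full control effect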
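Tet-induced TRPML1-DL cells loaded with Ca8 no-wash calcium dye were read kinetically on FDSS. Compound addition was followed by EC80 agonist 54-4 (4 uM final); inhibition was read over 110 s.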
HeLa viability = reduces HeLa cell viability in PKM2 activator counter-screen; shares compounds with PKM2 activator; HeLa viability, CellTiter-Glo ATP luminescence, 24 h; activity change, negative = cytotoxicity, % at 57.5 µM; 230 tested, under 10 active; AID 1898; further: % of control where 0% means no effect
* hit, by the source's call; ? = inconclusive; . = no result given; [ ] = remark or other dose. Unless noted, the call rests on the fitted dose curve; in most records, active means well fitted curve in the direction sought with a large enough effect; inconclusive means small, poorly fitted or top-dose-only effect, or another doubt; inactive means no such curve, though single readings can be large; an effect the other way counts as inactive or inconclusive.

SMILES | PTAP TSG101 blk | IL2 activator | BRCA1 expr act | PKM2 activator | TRPML1 ag | TRPML1 blocker | HeLa viability
Cc1cc2c(s1)c1cnn(Cc3ccc(C(F)(F)F)cc3)c(=O)c1n2C | . | . | . | . | . | . | 7
CNS(=O)(=O)c1ccc2c(c1)oc(=O)c1cc(S(=O)(=O)NC)ccc12 | -4% | 0 | -8% | 1.6µM* | 3 | 10 | .
CCOC(=O)c1ccc(OCC2c3cc(OC)c(OC)cc3CCN2C(=O)Cc2ccc(F)cc2)cc1 (stereo not given) | . | . | -9% | . | 3 | 9 | .
O=S(=O)(c1ccccc1)N1CCN(S(=O)(=O)c2ccc3c(c2)OCCO3)CC1 | . | . | . | . | . | . | 0
Cc1cc2c(s1)c1c(n2C)C(=O)N(Cc2ccccc2F)C1 | . | . | . | . | . | . | 13[23.3 µM]
CC1(C)CC(=O)C2=C(C1)NC(Nc1nc3ccccc3o1)=NC2c1cccnc1 (stereo not given) | . | . | -6% | . | -1 | . | .
Cc1ccc(-c2nc3cnccn3c2Nc2ccc(C(C)C)cc2)o1 | . | . | -7% | . | -1 | . | .
O=C(CSc1ccccc1)N1CCN(S(=O)(=O)c2ccccc2F)CC1 | -3% | 0 | -5% | 3.2µM* | 1 | 4 | 0
CC(Sc1nnc2ccc3ccccc3n12)C(=O)Nc1ccc(Cl)cc1 (stereo not given) | . | . | . | . | 0 | -6 | .
Cn1c(=O)[nH]c(=O)c2c1nc(SCC(=O)Nc1ccccc1)n2Cc1ccccc1 | 1% | 0 | 3% | 1.6µM* | -1 | -21 | ?
Cc1ccccc1-n1nnnc1SCc1cc(=O)n2ccsc2n1 | -3% | 0 | 0% | 0.79µM* | -1 | -12 | -20
O=S(=O)(c1cccc(C(F)(F)F)c1)N1CCN(S(=O)(=O)c2ccc3c(c2)OCCO3)CC1 | 3% | -1 | -3% | . | . | . | 2
COc1ccc(Cn2ncc3c4sc(C)cc4n(C)c3c2=O)cc1F | . | . | . | . | . | . | 11
Cn1c2ccsc2c2ncn(Cc3ccccc3F)c(=O)c21 | -2% | 2 | 29% | . | . | . | ?
Cc1csc(SCc2nnc(-c3ccc(Cl)cc3)o2)n1 | 1% | -1 | 7.1µM* | 29% | 6 | 7 | .
CCCCCn1ncc2c3sc(C)cc3n(C)c2c1=O | . | . | . | . | . | . | -14
COc1cccc(-c2ccc(-c3noc(-c4cccs4)n3)c(OC)n2)c1 | -7% | 0 | 57% | 3% | 0 | 10 | .
O=C(NCc1ccc2c(c1)OCO2)c1ccc(NS(=O)(=O)c2ccc3c(c2)OCCO3)cc1 | -3% | 0 | 1% | 4.5µM* | 1 | -5 | 1
Cc1ccc(-c2noc(CCC(=O)Nc3ccc(F)cc3Cl)n2)cc1 | . | . | . | . | -1 | -8 | .
COc1ccc(Cn2ncc3c4sc(C)cc4n(C)c3c2=O)cc1 | . | . | . | . | . | . | 3
CCOc1ccc(/C=C/c2nc(C#N)c(N3CCC(C)CC3)o2)cc1 | . | . | . | . | 1 | 1 | .
C[C@@H]1CN(S(=O)(=O)c2ccc3c(c2)OCCO3)CCN1S(=O)(=O)c1c(F)cccc1F | 0% | 0 | 3% | . | . | . | -2
Cc1cc2c(s1)c1cnn(Cc3ccccc3F)c(=O)c1n2C(C)C | . | . | . | . | . | . | -11
CC(Sc1nnc2ccccn12)C(=O)Nc1ncc(Cl)cc1Cl (stereo not given) | -4% | -1 | 80% | -6% | 0 | -5 | .
COC(=O)N(C)c1nc2ccccc2s1 | -9% | 1 | 99% | -3% | 0 | -6 | .
CC(=O)c1ccc(NC(=O)c2cccc(S(=O)(=O)N3CCN(C)CC3)c2)cc1 | -8% | -3 | 11µM* | 2% | 0 | -18 | .
CC(=O)c1cc2c(s1)c1cnn(Cc3ccccc3F)c(=O)c1n2C | . | . | . | . | . | . | -1
